From the supplement of paper PMC7411054

Columns and labels:
Assay in all cases: phenotypically active (imaging signature differs from DMSO and reproducible) at any of 0.3-9 uM (binary (1 = active, 0 = inactive)); higher = active
Details in all cases: treatment time: 24 h
[1] = system: A549-ACTB-RAB5A
Outline: (§1)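 Each of fifteen gene-edited A549, HepG2 and WPMY1 reporter lines, marked with BFP for segmentation and GFP and RFP/FusionRed, was treated in four wells at 0.3, 1, 3 or 9 µM for 24 h prior to live imaging. Normalisation of per-well live-cell features used solvent control wells. Deviation needed ≥3 of 4 wells beyond the 95th percentile of control Euclidean distances, and reproducibility needed a median replicate Pearson correlation above the 95th percentile of non-replicates. Both were required for phenotypic activity.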

[2] = system: A549-CANX-COX4
Outline: as §1

[3] = system: A549-GM130-SQSTM1
Outline: as §1

[4] = system: A549-TP53BP1-CLTA
Outline: as §1

[5] = system: A549-TUBA1B-RELA
Outline: as §1

[6] = system: HepG2-ACTB-RAB5A
Outline: as §1

[7] = system: HepG2-CANX-COX4
Outline: as §1

[8] = system: HepG2-GM130-SQSTM1
Outline: as §1

[9] = system: HepG2-TP53BP1-CLTA
Outline: as §1

[10] = system: HepG2-TUBA1B-RELA
Outline: as §1

[11] = system: WPMY1-ACTB-RAB5A
Outline: as §1

[12] = system: WPMY1-CANX-COX4
Outline: as §1

[13] = system: WPMY1-GM130-SQSTM1
Outline: as §1

[14] = system: WPMY1-TP53BP1-CLTA
Outline: as §1

[15] = system: WPMY1-TUBA1B-RELA
Outline: as §1

Measured: phenotypically active

CC(=O)OC(C)C[N+](C)(C)C (stereo not given) [methacholine]
inactive: [1] 0 | [2] 0 | [3] 0 | [4] 0 | [5] 0 | [6] 0 | [7] 0 | [8] 0 | [9] 0 | [10] 0 | [11] 0 | [12] 0 | [13] 0 | [14] 0 | [15] 0

C[C@H](NCCc1ccc(O)cc1)[C@H](O)c1ccc(O)cc1 [ritodrine]
inactive: [1] 0 | [2] 0 | [3] 0 | [4] 0 | [5] 0 | [6] 0 | [7] 0 | [8] 0 | [9] 0 | [10] 0 | [11] 0 | [12] 0 | [13] 0 | [14] 0 | [15] 0

O=S(=O)(N[C@H](CO)C(C(F)(F)F)C(F)(F)F)c1ccc(Cl)s1 [begacestat]
inactive: [1] 0 | [2] 0 | [3] 0 | [4] 0 | [5] 0 | [6] 0 | [7] 0 | [8] 0 | [9] 0 | [10] 0 | [11] 0 | [12] 0 | [13] 0 | [14] 0 | [15] 0

CCN(c1ccccc1)c1cc(NC)[n+](C)c(C)n1
inactive: [1] 0 | [2] 0 | [3] 0 | [4] 0 | [5] 0 | [6] 0 | [7] 0 | [8] 0 | [9] 0 | [10] 0 | [11] 0 | [12] 0 | [13] 0 | [14] 0 | [15] 0

CN(C)CCc1c[nH]c2ccc(Cn3cncn3)cc12 [rizatriptan]
inactive: [1] 0 | [2] 0 | [3] 0 | [4] 0 | [5] 0 | [6] 0 | [7] 0 | [8] 0 | [9] 0 | [10] 0 | [11] 0 | [12] 0 | [13] 0 | [14] 0 | [15] 0

N#Cc1ccccc1OCC(O)CNCCNC(=O)Nc1ccccc1 (stereo not given)
inactive: [1] 0 | [2] 0 | [3] 0 | [4] 0 | [5] 0 | [6] 0 | [7] 0 | [8] 0 | [9] 0 | [10] 0 | [11] 0 | [12] 0 | [13] 0 | [14] 0 | [15] 0

NS(=O)(=O)c1cc2c(cc1Cl)NC(C(Cl)Cl)NS2(=O)=O (stereo not given) [trichlormethiazide]
inactive: [1] 0 | [2] 0 | [3] 0 | [4] 0 | [5] 0 | [6] 0 | [7] 0 | [8] 0 | [9] 0 | [10] 0 | [11] 0 | [12] 0 | [13] 0 | [14] 0 | [15] 0

COc1ccc(OC)c(C(O)CNC(=O)CN)c1 (stereo not given) [midodrine]
inactive: [1] 0 | [2] 0 | [3] 0 | [4] 0 | [5] 0 | [6] 0 | [7] 0 | [8] 0 | [9] 0 | [10] 0 | [11] 0 | [12] 0 | [13] 0 | [14] 0 | [15] 0

COc1c(O[C@@H]2O[C@H](CO)[C@@H](O)[C@H](O)[C@H]2O)cc2c(c1OC)-c1ccc(SC)c(=O)cc1[C@@H](NC(C)=O)CC2 [Thiocolchicoside]
inactive: [1] 0 | [2] 0 | [3] 0 | [4] 0 | [5] 0 | [6] 0 | [7] 0 | [8] 0 | [9] 0 | [10] 0 | [11] 0 | [12] 0 | [13] 0 | [14] 0 | [15] 0

COc1ccc([C@@H]2CC(=O)c3c(O)cc(O[C@@H]4O[C@H](CO[C@@H]5O[C@@H](C)[C@H](O)[C@@H](O)[C@H]5O)[C@@H](O)[C@H](O)[C@H]4O)cc3O2)cc1O [Hesperidin]
inactive: [1] 0 | [2] 0 | [3] 0 | [4] 0 | [5] 0 | [6] 0 | [7] 0 | [8] 0 | [9] 0 | [10] 0 | [11] 0 | [12] 0 | [13] 0 | [14] 0 | [15] 0

C[N+](C)(C)CC[N+]1(C)Cc2c(Cl)c(Cl)c(Cl)c(Cl)c2C1 [Chlorisondamine diiodide]
inactive: [1] 0 | [2] 0 | [3] 0 | [4] 0 | [5] 0 | [6] 0 | [7] 0 | [8] 0 | [9] 0 | [10] 0 | [11] 0 | [12] 0 | [13] 0 | [14] 0 | [15] 0

C=C1C[C@]23C[C@@]1(O)CC[C@H]2[C@@]12C=C[C@H](O)[C@](C)(C(=O)O1)[C@H]2[C@@H]3C(=O)O [Gibberellic acid]
inactive: [1] 0 | [2] 0 | [3] 0 | [4] 0 | [5] 0 | [6] 0 | [7] 0 | [8] 0 | [9] 0 | [10] 0 | [11] 0 | [12] 0 | [13] 0 | [14] 0 | [15] 0
